Assays:
Assay in all cases: PBM binding z-score (relative to random genomic background probes); higher = stronger binding; sequences stand for … in GC…GCGATTGACAGCGTAGAATGAAGG
[1] = system: FXR:RXRa (NR concentration 270 nM, RXRa partner concentration 90 nM)
Method in brief: (§1)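 Binding buffer was PBS pH 7.4 with 2% milk, 0.02% Triton X-100, 1 mM DTT, 0.2 mg/mL BSA and 0.4 mg/ml salmon testes DNA. In it, ligand-free nuclear receptor dimers were incubated 1 h on custom Agilent 4×180K protein-binding microarrays carrying double-stranded probes. Antibodies against each partner (one per run) detected binding, and z-scores were calculated against random background probes after regression normalization of scanned fluorescence.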

[2] = system: LXRa:RXRa (NR concentration 270 nM, RXRa partner concentration 90 nM)
Method in brief: as §1

[3] = system: LXRa homodimer (NR concentration 270 nM)
Method in brief: as §1

[4] = system: LXRb:RXRa (NR concentration 270 nM, RXRa partner concentration 90 nM)
Method in brief: as §1

[5] = system: LXRb homodimer (NR concentration 270 nM)
Method in brief: as §1

[6] = system: PPARa:RXRa (NR concentration 270 nM, RXRa partner concentration 90 nM)
Method in brief: as §1

[7] = system: PPARg:RXRa (NR concentration 180 nM, RXRa partner concentration 90 nM)
Method in brief: as §1

[8] = system: PPARg:RXRa 270nM:90nM, anti-RXR (NR concentration 270 nM, RXRa partner concentration 90 nM)
Method in brief: as §1

[9] = system: PPARg:RXRa 30nM:10nM, anti-RXR (NR concentration 30 nM, RXRa partner concentration 10 nM)
Method in brief: as §1

[10] = system: PPARg:RXRa 90nM:30nM, anti-RXR (NR concentration 90 nM, RXRa partner concentration 30 nM)
Method in brief: as §1

[11] = system: PPARg:RXRa DBDmut IVT, anti-RXR (DBD mutation: RXRa K156A/R161A, NR concentration 270 nM, RXRa partner concentration 90 nM)
Method in brief: as §1

[12] = system: PPARg:RXRa IVT, anti-PPARg (NR concentration 270 nM, RXRa partner concentration 90 nM)
Method in brief: as §1

[13] = system: PPARg DBDmut:RXRa IVT, anti-PPARg (DBD mutation: PPARg1 K132A/R137A, NR concentration 270 nM, RXRa partner concentration 90 nM)
Method in brief: as §1

[14] = system: PPARg DBDmut IVT, anti-PPARg (DBD mutation: PPARg1 K132A/R137A, NR concentration 270 nM)
Method in brief: as §1

[15] = system: PPARg homodimer (NR concentration 180 nM)
Method in brief: as §1

[16] = system: PXR:RXRa (NR concentration 270 nM, RXRa partner concentration 90 nM)
Method in brief: as §1

[17] = system: PXR homodimer (NR concentration 270 nM)
Method in brief: as §1

[18] = system: RARa:RXR (NR concentration 270 nM, RXRa partner concentration 90 nM)
Method in brief: as §1

[19] = system: RARa homodimer (NR concentration 270 nM)
Method in brief: as §1

[20] = system: RARb:RXRa (NR concentration 270 nM, RXRa partner concentration 90 nM)
Method in brief: as §1

Sequence | PBM binding z-score [1] | PBM binding z-score [2] | PBM binding z-score [3] | PBM binding z-score [4] | PBM binding z-score [5] | PBM binding z-score [6] | PBM binding z-score [7] | PBM binding z-score [8] | PBM binding z-score [9] | PBM binding z-score [10] | PBM binding z-score [11] | PBM binding z-score [12] | PBM binding z-score [13] | PBM binding z-score [14] | PBM binding z-score [15] | PBM binding z-score [16] | PBM binding z-score [17] | PBM binding z-score [18] | PBM binding z-score [19] | PBM binding z-score [20]
CCTACTGGGCCACGAAACGTCATTGATTCAGTGA | -0.574 | -0.675 | -0.582 | -0.896 | -0.886 | 0.486 | 1.59 | 1.19 | -0.214 | 0.157 | 5.46 | 4.94 | 0.954 | 0.628 | -0.288 | -0.903 | -0.805 | -0.908 | -0.363 | 0.0906
TCTGTTAGGTCAACGATGGTCAGCTAATCTGCTA | 4.02 | 3.8 | 0.814 | 2.6 | 1.88 | 3.76 | 2.17 | 3.13 | 3.15 | 3.12 | 3.53 | 4 | 2.9 | 2.09 | 2.86 | 2.43 | 0.247 | 3.28 | 1.58 | 4.37
TCTTGCAGGCCAGAGGGTCACTCAAGAGGTACGG | 1.13 | 1.04 | -0.621 | 1.3 | -0.52 | 2.81 | 1.99 | 3.39 | 2.63 | 3.38 | 1.23 | 1.74 | 0.108 | 0.193 | 1.21 | 1.65 | -0.469 | 2.21 | -0.686 | 2.44
CGAACTAGGTCATCCAGGACAGTCAATACATTGA | 4.68 | 3.11 | 0.817 | 2.43 | 0.306 | 5.03 | 7.74 | 6.5 | 3.94 | 6.22 | 8.57 | 8.35 | 3.88 | 2.33 | 1.98 | 2.25 | 1.6 | 2.83 | 0.712 | 3.95
TCTTGTAGATCAACGGTTAAGAAAGCCGAAGCCT | 0.513 | 0.28 | -0.0283 | 0.131 | -0.0358 | 1.14 | 0.464 | 2.61 | 3.23 | 3.03 | 1.73 | 0.568 | 0.699 | 0.541 | 0.0861 | 0.292 | -0.149 | 0.701 | 0.15 | 0.235
CTACCAAGGTGAACAATGTCGTTGATTACTATTC | 0.559 | 0.263 | 0.0434 | 0.937 | 0.00375 | 1.37 | 0.621 | 0.75 | 0.226 | 0.326 | 2.67 | 2.51 | 0.151 | 0.164 | 0.475 | 0.327 | -0.0411 | 0.755 | 0.471 | 1.67
